18 compounds from PubChem BioAssay (NCI) can be followed below.

Common to all, as to assay: NCI-60 one-dose screen, 48 h (100 = growth as untreated, 0 = no growth, -100 = all killed)
Holding throughout (conditions): 10 µM unless noted

Assay [1] has as its system HCT-15 colon.
For assay [2], the system named is HT29 colon.
Assay [3] has as its system SNB-75 CNS.
Assay [4] has as its system SNB-19 CNS.
For assay [5], the system named is U251 CNS.
The test system of assay [6] is PC-3 prostate.
Assay [7] relates to SK-MEL-5 melanoma.
For assay [8], the system named is LOX IMVI melanoma.
Assay [9] has as its system SK-MEL-28 melanoma.

Molecules are shown by their SMILES. The panel holds about 83,000 compounds, 20% with a hit somewhere; the sample as a whole holds those more often.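 Results are percent growth after 48 hours of single-concentration exposure. 100 means growth as in untreated cells, lower positive values show inhibition; negative values down to -100 show cell death.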 A number with no mark means an inactive call. Calls of active or inactive are those of the source. Rule for the calls: active = growth percent below 10; inactive = the rest.

As for `C=CC(=O)N[C@H](Cc1ccc(-c2cc(Cl)cc(Cl)c2)cc1)[C@H](O)[C@@H](O)C(=O)O`, the growth in assay [1] was 96%; in assay [2], 81.5%; in assay [3] it was 87%; in assay [4] it was 99.5%; in [5], 80.2%; in assay [6] it was 63.9%. The growth in [7] was 91.6%; in assay [8], 95.6%; in assay [9], 106%.
Turning to `Cn1cc(-c2csc(-c3cn(CCNC(=O)OC(C)(C)C)c4ccccc34)n2)c2cccnc21`, the growth in assay [1] is 60.1%; in assay [2], 90.9%; in assay [3], 88.5%; in assay [4], 94.3%; in [5] it was 83.1%; in [6], 36.9%. The growth was 20.1% in assay [7], 82.4% in [8] and 94.3% in [9].
`Nc1ncnc2nc(Br)[nH]c12`: the growth in assay [1] was 108%; in [2], 102%; in assay [3], 87.2%; in [4], 101%; in assay [5], 89.4%; in [6], 78.3%. The growth in assay [7] is 100%; in assay [8], 93.7%; in assay [9] it was 114%.
Turning to `Cn1cc(-c2csc(-c3cn(CCNC(=O)OC(C)(C)C)c4ccc(F)cc34)n2)c2cccnc21`, the growth in assay [1] was 52.8%; in assay [2], 76.2%; in [3], 86.3%; in assay [4], 90.3%; in assay [5] it was 82.2%; in [6] it was 25.9%. In addition, the growth in assay [7] is 23.6%; in assay [8] it was 71.9%; in assay [9] it was 88.7%.
`CCN1CCN(c2nc(C)cc(N(CCCNc3ccnc4cc(Cl)ccc34)Cc3ccco3)n2)CC1`: the growth in assay [1] was 17.9%; in [2] it was 11.4%; in assay [3] it was 66.8%; in assay [4], 73.1%; in assay [5], 42.2%; in [6], 53.9%. The growth in assay [7] is -37.8% (active); in [8], 9.87% (active); in [9], -63.7% (active).
As for `COC(=O)[C@]12CC[C@@H](C)[C@H](C)[C@@H]1C1=CC[C@@H]3[C@@]4(C)CC(=O)[C@H](OC(=O)c5ccco5)[C@@]5(C)COC(=C45)C[C@@]3(C)[C@]1(C)CC2`, the growth was 24.1% in assay [1]; 20.1% in assay [2]; 41.7% in assay [3]; 40.4% in assay [4]; 24.9% in [5]; 17.3% in [6]. For the same compound, the growth in assay [7] is -46.1% (active); in [8], 6.2% (active); in assay [9], 33%.
On to `C[C@H]1OC(=O)/C=C/[C@@H](O)[C@@H](O)CCCCCCCC[C@@H]1O`, for which the growth in assay [1] was 101%; in assay [2], 87%; in assay [3] it was 90.5%; in [4], 100%; in [5], 90.2%; in assay [6], 85.2%. The growth was 98% in assay [7], 102% in assay [8] and 108% in [9].
Turning to `C[C@@H](C(=O)O)c1ccc2c3cc(Cl)ccc3n(Cc3cc(=O)oc4ccc(Cl)cc34)c2c1`, the growth in assay [1] is 99.1%; in assay [2], 96.9%; in [3] it was 90.8%; in [4] it was 101%; in [5], 101%; in [6], 98.3%. Further, the growth was 98.4% in [7], 96.4% in assay [8] and 99.9% in assay [9].
For the compound `CCCCC/C(=C\c1ccccc1)C1OC(C)C(C)O1` (configuration not stated), the growth was 109% in [1]; 81.3% in assay [2]; 92.2% in assay [3]; 98.6% in assay [4]; 86.3% in assay [5]; 69.6% in [6]. Also, the growth in assay [7] is 92.8%; in assay [8], 97.9%; in assay [9] it was 106%.
As to `COc1ccc(/C=C/C(=O)NCCO)cc1`, the growth in assay [1] is 98%; in assay [2] it was 96.1%; in assay [3], 80.7%; in [4] it was 111%; in assay [5], 94.8%; in assay [6], 91.8%. In addition, the results for the growth in [7], in [8] and in [9] were 101%, 95.9% and 104%, respectively.
For `Cn1cc(-c2csc(-c3cn(CCN)c4ccc(Br)cc34)n2)c2cccnc21`, the growth in [1] was 36.5%; in assay [2], 47.2%; in assay [3] it was 73.4%; in assay [4], 74.1%; in assay [5], 63.1%; in [6], 66.3%. In addition, the growth was 86.8% in assay [7], 53.5% in assay [8] and 100% in assay [9].
Regarding `Cn1c(=O)c2c(nc(N3CCCC3)n2C)n(C)c1=O`, the growth in [1] is 103%; in [2], 94.5%; in [3], 89.9%; in assay [4], 106%; in assay [5] it was 87.5%; in assay [6], 91.2%. Besides, the growth was 102% in [7], 96.5% in [8] and 104% in assay [9].
In the case of `COc1cnc2c(c1)C(=O)c1c-2n(CCCNC2=NCCS2)c(=O)c2cc([N+](=O)[O-])ccc12`, the growth in [1] was -60.8% (active); in [2] it was -42.4% (active); in assay [3] it was 23.7%; in assay [4], 27.2%; in assay [5] it was -83.9% (active); in [6], -48.1% (active). In addition, the growth in assay [7] is -41% (active); in [8] it was -91.3% (active); in assay [9], -35.9% (active).
`N=c1ccc2nc3c(cc(N)c4ccccc43)oc-2c1`: the growth was -69.9% (active) in assay [1]; -63% (active) in assay [2]; -100% (active) in assay [3]; -94.7% (active) in [4]; -87.8% (active) in assay [5]; -39.3% (active) in [6]. The growth in assay [7] is -100% (active); in assay [8], -95.6% (active); in [9] it was -78.8% (active).
For the compound `COc1ccc2[nH]c(-c3ccc(Cl)cc3)cc(=O)c2c1`, the growth was 96.4% in assay [1]; 96.3% in assay [2]; 93.4% in [3]; 96% in assay [4]; 96.7% in assay [5]; 88% in [6]. Also, the values for the growth in assay [7], in assay [8] and in assay [9] were 95.6%, 100% and 104%, respectively.
`CCCCC[C@H]1C/C=C2/C(=O)C(Cl)=C[C@@H]2C/C=C\CCCC(=O)O[C@@H](CCCCC)C/C=C2/C(=O)C(Cl)=C[C@@H]2C/C=C\CCCC(=O)O1`: the growth in assay [1] is -24.6% (active); in assay [2] it was -56% (active); in assay [3], 11.9%; in [4], -57.8% (active); in assay [5], -78.7% (active); in assay [6] it was -37.7% (active). Also, the results for the growth in [7], in assay [8] and in assay [9] were -94.4% (active), -74.7% (active) and -48.1% (active), respectively.
With `C=C1C(=O)O[C@H]2[C@H]1CC/C(COC(=O)NCc1c[nH]c3ccccc13)=C\CC[C@@]1(C)O[C@@H]21`, the growth in assay [1] was 4.35% (active); in assay [2] it was 8.59% (active); in assay [3] it was 72.1%; in [4], 69.4%; in [5], 82.8%; in assay [6] it was 50.4%. Further, the growth was 45.2% in assay [7], 16.4% in assay [8] and 33.9% in [9].
On to `NCCn1cc(-c2nc(-c3c[nH]c4ncccc34)cs2)c2cc(Br)ccc21`, for which the growth in [1] was 27.1%; in [2], 31%; in [3] it was 72.7%; in [4], 79.3%; in assay [5], 67.9%; in [6], 59.9%. The growth is 85.1% in assay [7], 82.6% in assay [8] and 99.4% in [9].
